ADAM10 inh: human ADAM10 inhibitors, primary screen, biochemical, QFRET, HTS; Disintegrin and metalloproteinase domain-containing protein 10 (Homo sapiens), O14672; recombinant ADAM10, EDANS/DABCYL FRET peptide cleavage, 3 h; inhibition, % at 7 µM; 0.62% of 370,000 active;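 active means inhibition above a per-campaign cutoff equal to the mean of compounds falling between control-based bounds plus 3 SD, cut at about 20% in these data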;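 further: 0% = DMSO wells while the 100% control is not disclosed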
ADAM17 inh: ADAM17 inhibitors, primary screen, biochemical, QFRET | 0.83% of 370,000 active | inhibition, % at 6.95 µM | recombinant ADAM17, EDANS/DABCYL FRET peptide cleavage | Disintegrin and metalloproteinase domain-containing protein 17 (Homo sapiens), P78536;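 active means inhibition above the mean of compounds lying between control limits plus 3 SD, set per campaign, cut at about 8.5% in these data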;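 further: 0% = DMSO-only wells as the low control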
AHR act: AHR activators, primary screen, cell-based, luminescence, luciferase reporter, human; Aryl hydrocarbon receptor (Homo sapiens), P35869; AHR-responsive luciferase reporter cells; activation, % at 5 µM; 2.5% of 320,000 active; in the data active means activation above about 47%;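 further: 0% = vehicle wells and 100% = reference agonist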
rCAG binder: binders of r(CAG) RNA repeats, primary screen, biochemical, fluorescence. AID 651821, 2012. 1.3% of 370,000 active. r(CAG) RNA repeat, TO-PRO-1 dye displacement fluorescence. inhibition, % at 3 µM;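 active means inhibition above the plate cutoff, the mean of all test compounds on that plate plus 3 SD, cut at about 35% in these data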;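 further: 0% = DMSO alone and 100% = 100 µM mitoxantrone as full dye displacement; higher means more dye released from RNA so lower well fluorescence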
proKLK7 act: proKLK7 zymogen activators, primary screen, biochemical, fluorescence intensity | Kallikrein-7 (Homo sapiens), P49862 | purified proKLK7, EDANS-DABCYL substrate fluorescence; 100% is mature enzyme control, 0% vehicle | 0.9% of 370,000 active | AID 652039, 2013 | activation, % at 7 µM;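 active means activation above the mean of all tested compounds plus 3 SD, computed per campaign excluding outliers beyond control limits, cut at about 13% in these data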
Target sequence (P49862 whole entry, looked up): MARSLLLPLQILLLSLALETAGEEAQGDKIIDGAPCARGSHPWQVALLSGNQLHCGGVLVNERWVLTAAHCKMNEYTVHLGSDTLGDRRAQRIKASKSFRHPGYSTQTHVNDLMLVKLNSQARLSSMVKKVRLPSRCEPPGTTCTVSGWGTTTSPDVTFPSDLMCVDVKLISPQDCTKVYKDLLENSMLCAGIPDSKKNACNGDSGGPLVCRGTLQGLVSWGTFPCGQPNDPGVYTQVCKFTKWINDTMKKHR
NR3A LBD binder: binders of NR3A ligand-binding domain, primary screen, biophysical, differential scanning fluorimetry, uHTS; AID 1259313, 2017; 2.5% of 340,000 active; Tm shift relative to glycine control, % at 25 µM; NR3A LBD differential scanning fluorimetry, Tm shift; 0% = protein alone, 100% = glycine-bound protein; Glutamate receptor ionotropic, NMDA 3A (GRIN3A) ligand-binding domain;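 active means melting temperature shift of at least 10% of the positive control shift, at one fixed dose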
Starred values were filed as active, the others as inactive. Most compounds without a hit are left out; they make up all but 7% or so of the library.

Screening Oc1cccc(Nc2ncnc3c2oc2ccccc23)c1 returned ADAM10 inh -9.7, ADAM17 inh -3.9, AHR act 0.4, rCAG binder -0.3, proKLK7 act -0.3 and NR3A LBD binder 21.8*.
`Cc1ccccc1N/N=C/c1ccc(C#N)cc1` gave ADAM10 inh -5.4, ADAM17 inh -2.4, AHR act -5.5, rCAG binder 3.5, proKLK7 act 0.0 and NR3A LBD binder 17.6*.
Screening COc1ccc(CCNC(=O)c2ccccc2NS(=O)(=O)c2cc(C(=O)O)ccc2OC)cc1 returned ADAM10 inh -2.1, ADAM17 inh -7.1, AHR act -0.3, rCAG binder 19.6, proKLK7 act -0.6 and NR3A LBD binder 1.6.
For COc1ccc(NC(=O)c2cc(-c3cc(Cl)ccc3OC)n[nH]2)c(C)c1 the results were ADAM10 inh -2.3, ADAM17 inh 1.2, rCAG binder 1.8 and proKLK7 act -0.1.
For CC(C)NC(=O)CC(c1ccccc1)c1cc(Br)ccc1O (stereo not drawn) the results were AHR act 1.2 and NR3A LBD binder -3.3.
`COc1ccc(S(=O)(=O)N2CCOCC2)cc1NC(=O)COc1ccc(C)cc1` gave ADAM10 inh -0.8, ADAM17 inh 0.4, AHR act -0.9, rCAG binder 9.2, proKLK7 act 0.9 and NR3A LBD binder 17.6*.
`CC(=O)c1ccc(-c2ccccc2C2=CC(=O)CC(C)(C)C2=O)cc1` gave ADAM10 inh -10.7, ADAM17 inh -4.2, rCAG binder 3.2 and proKLK7 act -0.5.
`O[C@H](COc1ccc(OC(F)(F)F)cc1)CN1CCC(C(O)(c2ccccc2)c2ccccc2)CC1` gave ADAM10 inh 4.7, ADAM17 inh 5.5, rCAG binder 0.9 and proKLK7 act 0.2.
For COc1ccc(-c2sc3ccccc3c2-c2ccc(O)cc2)cc1 the results were ADAM10 inh -64.0, ADAM17 inh -13.4, AHR act 24.9, rCAG binder 8.1, proKLK7 act -3.4 and NR3A LBD binder 13.6*.
CCn1cc(C2=NC(CC(C)C)CO2)c2ccccc21 (stereo not drawn) was read as ADAM10 inh -2.8, ADAM17 inh -9.2, AHR act 66.7*, rCAG binder -5.9, proKLK7 act 0.6 and NR3A LBD binder -0.1.
COc1ccc(C(=O)NCc2ccc(C)cc2)cc1S(=O)(=O)N1CCCc2ccccc21 was read as ADAM10 inh 14.2, ADAM17 inh 18.1*, AHR act -0.2, rCAG binder 8.1, proKLK7 act 0.9 and NR3A LBD binder -2.0.
For CC(=O)/C(N)=N/Nc1cccc(Cl)c1 the results were ADAM10 inh -0.6, ADAM17 inh 0.7, AHR act 5.2, rCAG binder 1.8, proKLK7 act 0.1 and NR3A LBD binder 20.3*.
`CC(C)Oc1cccc(-c2cc(C(=O)NC(=S)N(C)c3ccccc3C(=O)O)c3ccccc3n2)c1` gave ADAM10 inh -493.1, ADAM17 inh -142.1, AHR act 49.7*, rCAG binder 8.8, proKLK7 act 4.4 and NR3A LBD binder 0.0.
For COC(=O)c1cc2c(c3c4ccccc4n(S(=O)(=O)c4ccc(OC)cc4)c13)C(=O)N(Cc1ccco1)C2 the results were ADAM10 inh -31.1, ADAM17 inh -3.3, rCAG binder 24.6 and proKLK7 act -1.6.
Screening O=[N+]([O-])c1cc(S(=O)(=O)Nc2ccccc2)ccc1Nc1ccccc1 returned ADAM10 inh 11.1, ADAM17 inh 1.8, rCAG binder 12.0, proKLK7 act -0.6 and NR3A LBD binder 5.4.
For O=C(/C=C/c1ccco1)Nc1scc(-c2ccccc2)c1C(=O)O the results were ADAM10 inh -5.9, ADAM17 inh -3.4, AHR act 2.6, rCAG binder 30.9, proKLK7 act 0.4 and NR3A LBD binder 1.1.
Cc1cc(NC(=O)c2ccc3c(c2)OCCO3)ccc1NC(=O)c1cc2ccccc2o1 was read as ADAM10 inh 7.8, ADAM17 inh -0.6, AHR act -7.9, rCAG binder 4.7, proKLK7 act -41.5 and NR3A LBD binder 14.7*.
For Nc1[nH]c(C(=O)c2ccccc2)c(-c2ccccc2Br)c1C(=O)c1cccs1 the results were ADAM10 inh 4.8, ADAM17 inh 5.7, rCAG binder 10.4 and proKLK7 act 0.1.
Screening O=C(CSc1nncn1-c1ccccc1)c1c[nH]c2ccccc12 returned ADAM10 inh 1.0, ADAM17 inh -0.1, AHR act 34.5, rCAG binder 2.1, proKLK7 act -1.1 and NR3A LBD binder -1.5.
Screening Cc1c(CN(C)C)c2c(n1C)C(=O)c1ccc(Br)cc1-2 returned ADAM10 inh -6.2, ADAM17 inh -3.3, AHR act 70.8*, rCAG binder -0.5, proKLK7 act -0.2 and NR3A LBD binder -0.8.
`Cc1ccc(-n2c(SCC(=O)Nc3ccccc3-c3ccccc3)nnc2-c2ccccc2)cc1` gave ADAM10 inh 15.1, ADAM17 inh 4.2, rCAG binder 4.9 and proKLK7 act -0.5.
`C/C(=N\NC(=O)c1cc2c(s1)CCC(C)C2)c1ccncc1` (stereo not drawn) gave ADAM10 inh -5.6, ADAM17 inh 2.5, AHR act 55.9*, rCAG binder 6.0, proKLK7 act 0.2 and NR3A LBD binder -5.8.
For O=S(=O)(Nc1ccc(S(=O)(=O)N2CCCC2)cc1)c1ccc(F)cc1F the results were ADAM10 inh -4.5, ADAM17 inh -0.1, AHR act 0.5, rCAG binder 0.8, proKLK7 act 0.5 and NR3A LBD binder 1.1.
`COC(=O)c1cccc(NC(=O)/C=C/c2cccc([N+](=O)[O-])c2)c1` gave ADAM10 inh 3.7, ADAM17 inh -2.4, AHR act -1.9, rCAG binder 3.9, proKLK7 act -0.7 and NR3A LBD binder 17.4*.
C[C@H](CCC(=O)N(c1ccccc1)c1ccccc1)CC1CCCCC1 was read as ADAM10 inh -0.9, ADAM17 inh 0.1, rCAG binder 1.8 and proKLK7 act 1.0.
`CCCc1nc(NCCO)c(C#N)c2c1CCCC2` gave ADAM10 inh -21.7, ADAM17 inh -7.8, AHR act 5.1, rCAG binder -5.3, proKLK7 act 0.6 and NR3A LBD binder 2.4.
`O=C(COc1ccccc1)Nc1nc2cc3c(cc2s1)OCO3` gave ADAM10 inh -14.4, ADAM17 inh -9.1, AHR act 2.1, rCAG binder 4.7, proKLK7 act 0.0 and NR3A LBD binder 13.6*.
For Cc1ccc(C)c(NC(=O)CC2Sc3ccccc3NC2=O)c1 (stereo not drawn) the results were ADAM10 inh 1.0, ADAM17 inh 6.6, rCAG binder 1.5, proKLK7 act -0.5 and NR3A LBD binder -1.0.
